About 79,000 compounds went through this panel and 15% of them were active in at least one assay; those are over-represented in the sample as a whole. A number with no mark means an inactive call. Active and inactive are the calls of the source. Rule as the data show it: active = growth inhibition above about 70%; inactive = the rest.

Growth inhibition data for 39 compounds are collected here from PubChem BioAssay (NCI).

Assay [1] in a line: NCI Yeast Anticancer Drug Screen. Data for the rad50 strain (AID 155).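 Also: 0% = growth of vehicle-only cultures of the same strain.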 The conditions noted are these: S. cerevisiae rad50 strain growth inhibition; at 50.0 µM; active compounds read high. In short, it runs like this:
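Inhibition values express reduced yeast growth in compound-treated cultures relative to vehicle-treated controls.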

A short description of assay [2]: NCI Yeast Anticancer Drug Screen. Data for the mec2-1 strain (AID 157). As to conditions: S. cerevisiae mec2-1 strain, at 50.0 µM, active compounds read high. The method, boiled down:
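Vehicle-treated cultures served as reference for growth inhibition of compound-exposed mec2-1 yeast.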

Assay [3] can be described thus: NCI Yeast Anticancer Drug Screen. Data for the sgs1 mgt1 strain (AID 161).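 Also: 0% = growth of cultures given vehicle only.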 The conditions noted are these: S. cerevisiae sgs1 mgt1 strain, at 50.0 µM, active compounds read high. The method, boiled down:
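Read-out: growth inhibition vs vehicle controls. Cells: mutant yeast strain deficient in DNA damage repair.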

A short description of assay [4]: NCI Yeast Anticancer Drug Screen. Data for the cln2 rad14 strain (AID 165).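 Also: 0% = growth equal to vehicle treated cultures.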 The conditions noted are these: S. cerevisiae cln2 rad14 strain, at 50.0 µM, active compounds read high. The method, boiled down:
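Each compound was tested on cln2 rad14 yeast. Inhibition of growth was calculated against vehicle-exposed controls.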

Assay [5] can be described thus: NCI Yeast Anticancer Drug Screen. Data for the bub3 strain (AID 167). As to conditions: S. cerevisiae bub3 mutant strain, at 50.0 µM, active compounds read high. The method, boiled down:
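Steps: expose the mutant yeast strain to compound; grow alongside vehicle-treated cultures; measure growth; express inhibition against the vehicle cultures.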

The nature of assay [6]: NCI Yeast Anticancer Drug Screen. Data for the mlh1 rad18 strain (AID 175). As to conditions: S. cerevisiae mlh1 rad18 strain growth inhibition; at 50.0 µM; active compounds read high. In short, it runs like this: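 Vehicle-treated cultures served as the reference for growth inhibition in a yeast strain carrying DNA damage repair alterations exposed to each compound.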

With `O=C1/C(=C/c2ccc3c(c2)OCO3)SC2C=Nc3ccccc3N12` (centres undefined), the growth inhibition in assay [1] is -14%; in assay [2], -20.3%; in assay [3] it was 1.2%; in assay [4], -7.45%; in assay [5] it was 2.5%; in assay [6], -8.65%.
As for `COc1cc(C)cc(C(=O)C2=NNCC2c2ccccc2)c1O` (centres undefined), the growth inhibition is 23.1% in assay [1]; 19.4% in assay [2]; 26.8% in assay [3]; 10.9% in assay [4]; 17.1% in assay [5]; 16.2% in assay [6].
For `Cc1ccc(S(=O)(=O)CC(=O)CC(=O)C(=O)Nc2ccc(Cl)cc2C)cc1`, the growth inhibition in assay [1] was 11.2%; in assay [2], -0.3%; in assay [3], -7.95%; in assay [4], -22.4%; in assay [5] it was -0.75%; in assay [6], 27.3%.
As to `COC(=O)C#Cc1cccc(OC)c1OC`, the growth inhibition was 22.1% in assay [1]; 14.9% in assay [2]; 22.9% in assay [3]; -31.2% in assay [4]; 12.3% in assay [5]; 10.2% in assay [6].
Take `O=S1(=O)Cc2ccccc2O1`: the growth inhibition was 4.25% in assay [1]; 5.2% in assay [2]; 28.6% in assay [3]; -3.2% in assay [4]; -19% in assay [5]; 33% in assay [6].
On to `O=C1C2=Cc3ccccc3CCN2c2ccc([N+](=O)[O-])cc21`, for which the growth inhibition in assay [1] was -28.9%; in assay [2] it was 5.35%; in assay [3] it was -39.4%; in assay [4], -7%; in assay [5], 1.7%; in assay [6] it was -24.2%.
Take `C/C(=N/NC(N)=S)c1cn[nH]c1C`: the growth inhibition was -64.3% in assay [1]; -19.9% in assay [2]; -16.1% in assay [3]; -55.4% in assay [4]; 4.5% in assay [5]; -1.6% in assay [6].
Turning to `O=C1NC(CO)C(=O)NC1CO` (centres undefined), the growth inhibition in assay [1] is 3.7%; in assay [2] it was -4.4%; in assay [3], -12.2%; in assay [4], -2.75%; in assay [5], 0.25%; in assay [6], -4.8%.
With `CCC(NC(C)c1ccccc1)C(O)c1ccc(OCc2ccccc2)c(OCc2ccccc2)c1` (centres undefined), the growth inhibition in assay [1] was 88.6% (active); in assay [2], 91.5% (active); in assay [3], 92.3% (active); in assay [4], 91.3% (active); in assay [5] it was 91.5% (active); in assay [6], 87.7% (active).
Consider `O=c1ccc2ccc(O)c(O)c2o1`, for which the growth inhibition in assay [1] was -10.9%; in assay [2], -5.3%; in assay [3], 12.9%; in assay [4], 18.1%; in assay [5], 30.7%; in assay [6], 1.5%.
As to `CNC(=O)c1cc2nc3ccccc3c(=O)n2c2ccccc12`, the growth inhibition in assay [1] was -46.3%; in assay [2], -54%; in assay [3], -25.1%; in assay [4] it was -20.6%; in assay [5], -7%; in assay [6], -31.1%.
Take `C[C@]12C(=O)OC[C@H](c3ccccc3)N1C(=O)N(Cc1ccccc1)[C@@H]2CO`: the growth inhibition in assay [1] was -27.8%; in assay [2], -26.1%; in assay [3], -17.6%; in assay [4] it was 1.6%; in assay [5] it was 17.1%; in assay [6], -9.5%.
For the compound `O=C(Cc1nccc2c1[nH]c1ccccc12)OC1C#CCSCC#C/C=C\1` (centres undefined), the growth inhibition in assay [1] is -0.55%; in assay [2] it was 17.8%; in assay [3], 9.5%; in assay [4] it was -14.7%; in assay [5] it was 12.3%; in assay [6] it was -1.15%.
For `CCOC(=O)C(=O)N1Cc2cc3c(cc2C2CC(O)C(O)CC21)OCO3` (centres undefined), the growth inhibition in assay [1] was -8.2%; in assay [2] it was -3.9%; in assay [3], -1.1%; in assay [4], 6.05%; in assay [5], 2.85%; in assay [6] it was 5.85%.
In the case of `C#CC(CCC)NCCCC` (centres undefined), the growth inhibition was 16.2% in assay [1]; -8.95% in assay [2]; -8.8% in assay [3]; 3.05% in assay [4]; -4.9% in assay [5]; -1.95% in assay [6].
As for `Cc1cccc(C(O)(c2cccc(C)c2)C2(O)CCCCC2)c1`, the growth inhibition in assay [1] was -9.45%; in assay [2] it was -0.45%; in assay [3], -0.9%; in assay [4], 21.2%; in assay [5] it was 1%; in assay [6] it was 6.9%.
As for `CNc1ccc(C(=O)N(C(=O)NC2CCCCC2)C2CCCCC2)cc1`, the growth inhibition in assay [1] is -6.65%; in assay [2], -5.6%; in assay [3], 4.7%; in assay [4], -6.85%; in assay [5], -1.95%; in assay [6], 5.15%.
For the compound `CS(=O)(=O)OCC(=O)NCCCCNC(=O)COS(C)(=O)=O`, the growth inhibition in assay [1] was -12.4%; in assay [2], 2.7%; in assay [3], 4.55%; in assay [4] it was -29.5%; in assay [5] it was 7.45%; in assay [6] it was 10.3%.
Regarding `O=c1c2cc(Br)ccc2n(C2OC(CO)C(O)C(O)C2O)c(=S)n1-c1ccccc1` (centres undefined), the growth inhibition was 30.6% in assay [1]; 28.4% in assay [2]; 31.7% in assay [3]; 34.5% in assay [4]; 50.5% in assay [5]; 24.9% in assay [6].
Regarding `Cc1ccc(-c2c(C#N)c(-c3ccccc3)c(C#N)c(=O)n2NS(=O)(=O)c2ccc(C)cc2)cc1`, the growth inhibition in assay [1] was 3.65%; in assay [2], 28.1%; in assay [3], 17.1%; in assay [4] it was 18.7%; in assay [5], 18.2%; in assay [6], 23.3%.
Turning to `Cn1cnc([N+](=O)[O-])c1Sc1ccccc1C(=O)O`, the growth inhibition in assay [1] was -2.7%; in assay [2] it was -0.15%; in assay [3] it was -23.1%; in assay [4], 23.6%; in assay [5] it was -0.35%; in assay [6], -12.1%.
Take `O.O.[Cu+2].[Cu+2].[NH-]CCC(=O)[N-]C(Cc1cnc[nH]1)C(=O)O.[NH-]CCC(=O)[N-]C(Cc1cnc[nH]1)C(=O)O` (centres undefined): the growth inhibition in assay [1] is -26.1%; in assay [2], 5.8%; in assay [3], 0.95%; in assay [4], 31.8%; in assay [5], 6.35%; in assay [6], 11.8%.
Consider `O=C(O)c1cccnc1-c1ccccc1`, for which the growth inhibition in assay [1] is -3.95%; in assay [2], 23.6%; in assay [3], -9.85%; in assay [4] it was -4.7%; in assay [5], -12.9%; in assay [6], -12.2%.
With `CCCN(CCC)S(=O)(=O)c1ccc(NC(=O)Oc2ccc([N+](=O)[O-])cc2)cc1`, the growth inhibition in assay [1] is 42.5%; in assay [2], 18.1%; in assay [3] it was 33.5%; in assay [4], 29.9%; in assay [5], 5.85%; in assay [6] it was 34.4%.
On to `c1ccc(C2=C(c3ccccc3)CSSC2)cc1`, for which the growth inhibition in assay [1] was 46.4%; in assay [2], 34.6%; in assay [3] it was 79.8% (active); in assay [4], 46.6%; in assay [5] it was 41.7%; in assay [6], 93.5% (active).
In the case of `CN(CCO)c1nc(N)cc(=O)[nH]1`, the growth inhibition was -17.7% in assay [1]; 12.5% in assay [2]; -10.9% in assay [3]; 4.5% in assay [4]; -10.9% in assay [5]; -8.45% in assay [6].
`ClC12CCC(Cl)(CC1)CC2`: the growth inhibition was 10.5% in assay [1]; 0.65% in assay [2]; -3.95% in assay [3]; -50.6% in assay [4]; -10.7% in assay [5]; -7.95% in assay [6].
In the case of `CC(c1ccccc1O)C1CCCCC1N=O` (centres undefined), the growth inhibition was -0.15% in assay [1]; 3% in assay [2]; 16.1% in assay [3]; -48.5% in assay [4]; 15.2% in assay [5]; -4.15% in assay [6].
With `CN1C(=O)C(=O)N2c3ccc(Cl)cc3C3(c4ccccc4)N=CC12O3` (centres undefined), the growth inhibition in assay [1] is 9.3%; in assay [2] it was 3.05%; in assay [3], 6%; in assay [4], 5%; in assay [5], -8.4%; in assay [6], -3.1%.
`CN(C)c1ccc(N=Nc2ccc3nc[nH]c3c2)cc1`: the growth inhibition in assay [1] was -3.15%; in assay [2], 6.65%; in assay [3], 42%; in assay [4] it was -6.1%; in assay [5] it was -3.3%; in assay [6] it was 26.5%.
On to `CCCCN(CCCC)S(=O)(=O)N1CCOCC1`, for which the growth inhibition is -12.3% in assay [1]; -10.1% in assay [2]; 3% in assay [3]; 9.1% in assay [4]; 10.4% in assay [5]; 2.75% in assay [6].
Turning to `CCC(C)c1cnc(CC(C)C)c(=O)[nH]1` (centres undefined), the growth inhibition was 8.9% in assay [1]; -44.2% in assay [2]; 17.2% in assay [3]; 4.85% in assay [4]; -9.6% in assay [5]; 0.85% in assay [6].
As to `COc1ccccc1C(=O)Nc1c(C)cccc1Cl`, the growth inhibition was -0.45% in assay [1]; -25.9% in assay [2]; -0.8% in assay [3]; 0.4% in assay [4]; -10% in assay [5]; 7% in assay [6].
In the case of `COC(=O)/C=C(/C)c1ccccc1`, the growth inhibition in assay [1] was 1.7%; in assay [2] it was 2.3%; in assay [3], 0.9%; in assay [4] it was 5.65%; in assay [5], 1.45%; in assay [6], -3.5%.
On to `C[N+](C)(C)CC(=O)N/N=C/c1oc(-c2cccc([N+](=O)[O-])c2)c(-c2cccc([N+](=O)[O-])c2)c1[N+](=O)[O-]`, for which the growth inhibition is 19.4% in assay [1]; 11.7% in assay [2]; 11.8% in assay [3]; 16.3% in assay [4]; -19% in assay [5]; 3.35% in assay [6].
Regarding `Cc1c(NC(C)C)ccc(NC(C)C)c1C`, the growth inhibition was 35.3% in assay [1]; 27.6% in assay [2]; 26.3% in assay [3]; 17% in assay [4]; 25.2% in assay [5]; 43.2% in assay [6].
Regarding `CCN=NNc1ccc(C#N)cc1`, the growth inhibition in assay [1] was 6.4%; in assay [2] it was 2.15%; in assay [3] it was -0.25%; in assay [4] it was 6.1%; in assay [5], 16.9%; in assay [6] it was 0.55%.
Consider `C=C(Nc1ccc([N+](=O)[O-])cc1[N+](=O)[O-])c1c/c(=N\NC(N)=S)c2ccccc2o1`, for which the growth inhibition in assay [1] is 25.1%; in assay [2], -16%; in assay [3] it was -3.85%; in assay [4] it was 15.6%; in assay [5], 16.4%; in assay [6] it was 6.45%.
In the case of `COc1ccccc1CC(=O)O`, the growth inhibition was 27.9% in assay [1]; 2.15% in assay [2]; 16.4% in assay [3]; 17.3% in assay [4]; -1.85% in assay [5]; 0.05% in assay [6].
